We go through twelve molecules from PubChem BioAssay (NCATS).

Several values for one entry are separate records, joined by “and”; a condition that tells them apart may be missing. Equal values may be shown once. Values without a mark were called inactive. Inconclusive results are not listed. Activity calls are given as the source filed them. Calls come from the whole dose curve; as a rule, active = well fitted curve in the direction sought with a large enough effect; inconclusive = small, poorly fitted or top-dose-only effect, or another doubt; inactive = no such curve, though single readings can be large; an effect the other way counts as inactive or inconclusive.

The test system of assay [1] is Zika virus NS2B-NS3 protease. Put plainly: Primary screen GU AMC qHTS for Zika virus inhibitors (AID 1347154).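 For activity change, negative = inhibition: 0% = no-inhibitor control and -100% = no-enzyme control.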 Note: nearly all actives have a fitted effect of over 70% in size. Note: potency is the fitted concentration of half-maximal effect. Summed up:
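Unlinked Zika NS2B hydrophilic domain–NS3 protease complex at 25 nM in 10 mM Tris-HCl pH 8.0, 0.01% Tween 20, with an AMC peptide substrate. Fluorescence change (340/450 nm) over 15 min at room temperature, normalized to controls, fitted to 4-parameter Hill.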

For assay [2], the target named is Lysine-specific demethylase 5B (Homo sapiens) (UniProt Q9UGL1). Put plainly: Optimization screen for KDM5B Histone Demethylases FDH coupled qHTS against the LOPAC library (AID 1347166). Note: 0% is about no effect. The note with it: KDM5B demethylation, FDH-coupled NADH fluorescence (FDH is formaldehyde dehydrogenase); at 57.5 µM (top of the series). Summed up: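 KDM5BDeltaAP (200nM final) in 50mM HEPES pH 7.5, 0.01% Tween-20 was preincubated with compound for 10 min at room temperature. A substrate mix of 12.5uM H3K4Me3, 25uM a-ketoglutarate, ascorbate, Fe2+, NAD+ and formaldehyde dehydrogenase was then added. NADH fluorescence (340/450 nm) was read initially and after 30 min.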
Lysine-specific demethylase 5B (Homo sapiens), sequence (Q9UGL1 whole entry, looked up): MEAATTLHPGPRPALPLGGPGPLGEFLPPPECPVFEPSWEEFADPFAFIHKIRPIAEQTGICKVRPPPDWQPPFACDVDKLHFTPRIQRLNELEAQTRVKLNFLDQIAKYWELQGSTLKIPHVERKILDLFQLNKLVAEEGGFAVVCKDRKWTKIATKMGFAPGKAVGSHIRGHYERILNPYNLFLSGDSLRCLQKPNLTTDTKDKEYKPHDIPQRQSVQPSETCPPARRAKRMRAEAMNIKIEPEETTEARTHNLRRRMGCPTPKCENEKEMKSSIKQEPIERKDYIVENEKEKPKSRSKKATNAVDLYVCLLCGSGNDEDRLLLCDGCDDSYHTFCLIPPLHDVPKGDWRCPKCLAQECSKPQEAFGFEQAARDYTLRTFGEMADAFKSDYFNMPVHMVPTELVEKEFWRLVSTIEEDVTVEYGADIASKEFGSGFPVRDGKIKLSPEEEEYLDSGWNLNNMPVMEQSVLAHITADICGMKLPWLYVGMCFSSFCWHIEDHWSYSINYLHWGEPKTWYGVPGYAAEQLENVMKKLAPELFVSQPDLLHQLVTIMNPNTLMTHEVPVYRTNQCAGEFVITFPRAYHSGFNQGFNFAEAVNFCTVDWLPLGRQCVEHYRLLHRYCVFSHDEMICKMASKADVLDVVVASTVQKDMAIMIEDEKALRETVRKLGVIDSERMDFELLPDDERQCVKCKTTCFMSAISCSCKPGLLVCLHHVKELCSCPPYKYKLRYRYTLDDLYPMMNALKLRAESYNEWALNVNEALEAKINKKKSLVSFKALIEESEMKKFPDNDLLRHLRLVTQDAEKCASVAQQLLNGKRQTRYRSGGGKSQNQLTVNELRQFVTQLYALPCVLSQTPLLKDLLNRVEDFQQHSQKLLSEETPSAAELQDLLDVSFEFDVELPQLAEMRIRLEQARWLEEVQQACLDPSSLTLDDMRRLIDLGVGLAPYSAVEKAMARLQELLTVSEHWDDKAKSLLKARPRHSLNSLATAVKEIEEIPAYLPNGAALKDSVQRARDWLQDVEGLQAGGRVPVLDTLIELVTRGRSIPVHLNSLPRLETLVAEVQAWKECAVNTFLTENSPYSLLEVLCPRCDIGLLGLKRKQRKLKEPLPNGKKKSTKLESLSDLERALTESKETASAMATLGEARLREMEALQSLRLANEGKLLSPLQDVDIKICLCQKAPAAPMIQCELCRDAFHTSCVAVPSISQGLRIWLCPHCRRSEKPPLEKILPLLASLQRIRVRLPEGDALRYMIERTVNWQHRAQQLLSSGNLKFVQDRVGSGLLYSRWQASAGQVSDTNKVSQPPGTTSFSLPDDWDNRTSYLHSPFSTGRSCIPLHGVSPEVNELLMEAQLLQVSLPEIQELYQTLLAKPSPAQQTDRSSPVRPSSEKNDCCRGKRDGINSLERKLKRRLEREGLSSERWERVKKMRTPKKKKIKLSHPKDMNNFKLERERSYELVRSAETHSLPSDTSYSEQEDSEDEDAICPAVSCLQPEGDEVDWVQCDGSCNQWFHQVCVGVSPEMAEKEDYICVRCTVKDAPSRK

Assay [3] can be described thus: qHTS for inhibitors of adenylyl cyclases using a fission yeast platform: a pilot screen against the NCATS LOPAC library (AID 1347410).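 Note: plate controls were DMSO vehicle for no effect and DPI positive control for full effect.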 The method, boiled down: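 Fission yeast qHTS: CHP2027 cells (AC9-GNAS-PDE4D2, fbp1-GFP), 5x10^6 cells/mL working density, EMM + His/Lys/Ura; LOPAC at up to 57 µM final; 18 h dark, 30C; GFP by laser cytometry. DPI positive control, DMSO vehicle.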

Assay [4] in a line: qHTS to identify inhibitors of the type 1 interferon - major histocompatibility complex class I in skeletal muscle: primary screen against the NCATS Mechanism Interrogation Plate v5.0 (MIPE) Libary (AID 1347411).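 For activity change, negative = inhibition: plate controls were vehicle for no effect and reference inhibitor for full effect.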 Note: nearly all actives have a fitted effect of over 65% in size. Note: potency is the fitted concentration of half-maximal effect. The method, boiled down: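 HLA-B HiBit myoblasts, dexamethasone-free medium + 4 ng/ml IFN-b, 24 h compound, 11-pt 1:3 from 46 uM final. Readout: Nano-Glo HiBiT lytic luminescence after 10 min lysis, RT.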

The nature of assay [5]: Validation qHTS assay for inhibitors of Activation Induced Cytidine Deaminase (AID): UDG Counterscreen signal (AID 1347427). Note: 0% is about no effect. Summed up: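 Fluorescence at 560 nm excitation, 665 nm emission reports UDG signal after 250 mM NaOH (2x) addition and 30 min. Enzymes (AID 1 uM, UDG 2 U/mL, at 4/3x) preincubated 10 min with compound, then 4 h with 4x 250 nM DJC20/DJC23 substrate at room temperature.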

The target of assay [6] is Single-stranded DNA cytosine deaminase (Homo sapiens) (UniProt Q9GZX7). Put plainly: Validation qHTS assay for inhibitors of Activation Induced Cytidine Deaminase (AID): AID signal (AID 1347429). Note: % is set by controls: 0 for no effect and ±100 for the full control effect. The method, boiled down:
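AID+UDG coupled FRET deamination; cpds up to 114 uM final; DJC20/DJC23 substrate, 4 hr RT; NaOH stop, 30 min RT; read Ex 540/Em 590.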

Assay [7] can be described thus: Primary qHTS for inhibitors of La Crosse Virus (LACV) - induced cell death in SH-SY5Y cells (AID 1508616).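 Note: top concentration of the series differs between compounds; 0% = infected DMSO wells and 100% = uninfected DMSO wells; higher means more rescue of cells from virus-induced death.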 The method, boiled down: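 Cytopathicity rescue screen: compounds pinned onto SH-SY5Y cells, which are then infected with LACV (MOI 0.01) and held 6 days at 37C. Percent activity is scaled between infected DMSO control and uninfected DMSO control.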
A short description of assay [8]: Confirmatory screen NINDS Rhodamine qHTS for Zika virus inhibitors (AID 1347161).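 Note: purified Zika NS2B-NS3 protease with linked NS2B cofactor domain and Rhodamine110 peptide substrate; plate controls were no-inhibitor control for no effect and no-enzyme control for full effect; nearly all actives have a fitted effect of over 60% in size.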 Summed up: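 Percent inhibition, normalized to uninhibited and enzyme-free controls, is fitted to a 4-parameter Hill equation. Fluorescence change comes from a 15-min cleavage of 1.5 microM bis-peptide Rhodamine110 substrate by 25 nM linked NS2B-NS3 at room temperature.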
Assay [9] is described as follows: Vero cells viability qHTS for Zika virus inhibitors (AID 1347167). Note: % is set by controls: 0 for no effect and ±100 for the full control effect. Summed up:
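qHTS titration; 24-48 h compound exposure, 37 degrees C/5% CO2; DMEM, 4% FBS; CellTiter Glo ATP luminescence.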

Assay [10] can be described thus: Tertiary RLuc qRT-PCR qHTS assay for Zika virus inhibitors (AID 1347169). For activity change, negative = inhibition: top concentration of the series differs between compounds; % is set by controls: 0 for no effect and ±100 for the full control effect. Note: nearly all actives have a fitted effect of over 55% in size. Note: potency is the fitted concentration of half-maximal effect. Summed up:
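Vero, 1,000 cells/well, o/n 37 C; cpd pinned in DMSO; ZIKV-RLuc Cambodian, MOI 1-2, 48-72 h 37 C; live-cell RLuc substrate, lum read at 1-1.5 h.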

Assay [11] can be described thus: qHTS to identify inhibitors of the type 1 interferon - major histocompatibility complex class I in skeletal muscle: primary screen against the NCATS Pharmaceutical Collection (AID 1347407).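 Note: luminescence of HiBiT knocked into endogenous HLA-B as interferon-induced MHC class I level; % is set by controls: 0 for no effect and ±100 for the full control effect.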 The method, boiled down:
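Luminescence from HiBiT-tagged endogenous HLA-B*08:01 served as the read-out of IFN-beta-induced MHC class I in CRISPR-engineered C25cl48 myoblasts. Cells received 4 ng/ml IFN-beta plus compound (high final 46 uM, […]) for 24 h.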

Assay [12] concerns the target Protein phosphatase 1D (Homo sapiens) (UniProt O15297). Put plainly: Rhodamine-PBP qHTS Assay for Modulators of WT P53-Induced Phosphatase 1 (WIP1) (AID 1347425). Note: % of control where 0% means no effect. The method, boiled down: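 The read-out is the change in Rhodamine-PBP fluorescence (f1 - f0, ex 525/em 598 nm) as Pi is released, read each minute for 11 min. Final reaction: 5 nM WIP1, 10 uM phosphopeptide VEPPL-pS-QETFS, 10 uM Rh-PBP, 50 mM Tris-HCl pH 7.5, 30 mM MgCl2. Compound was preincubated with enzyme for 1 hour at room temperature.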

For assay [13] the target is unchanged. Put plainly: RapidFire Mass Spectrometry qHTS Assay for Modulators of WT P53-Induced Phosphatase 1 (WIP1) (AID 1347424).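 Note: plate controls were DMSO wells for no effect and GSK830371 inhibitor control at 10 µM for full effect.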 The method, boiled down:
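RapidFire MS readout of dephosphorylated VEPPL-S-QETFS product, with 1 uM isotope-labelled peptide standard. Reaction: 10 nM WIP1, 2 uM phosphopeptide substrate, 5 min, room temperature, after 1 h compound preincubation; stopped with 0.5% formic acid.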

Assay [14] is described as follows: ZIKV-mCherry secondary qHTS for Zika virus inhibitors (AID 1347158). Note: top concentration of the series differs between compounds. The method, boiled down:
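Read-out is percent infection: mCherry-positive Vero cells (nuclear-proximal intensity >450 RFU, 3 SD above negative controls) counted by high-content imaging of Hoechst-stained, PFA-fixed wells after 48-72 h with ZIKV-mCherry at MOI 1 and compound.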

The subject of assay [15] is Zika virus NS2B-NS3 protease (linked). Put plainly: 384 well plate NINDS AMC confirmatory qHTS for Zika virus inhibitors (AID 1347163). Note: potency is the fitted concentration of half-maximal effect; nearly all actives have a fitted effect of over 50% in size. The note with it: Recombinant NS2B-NS3 protease, Ac-VKTGKR-AMC fluorescence. Summed up: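 Enzyme (5, 30 or 60 nM final) first met test compounds for ~15 min. The AMC-tagged peptide Ac-VKTGKR-AMC followed at 30 microM. Fluorescence was then recorded at 25 min and scaled against no-enzyme and no-inhibitor wells.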

For assay [16], the system named is Zika virus NS2B-NS3 protease (linked construct). The experiment in a line: 384 well plate NINDS Rhodamine confirmatory qHTS for Zika virus inhibitors (AID 1347164).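 Note: fluorescence from protease cleavage of Ac-LKRR-rhodamine 110 substrate; potency is the fitted concentration of half-maximal effect; nearly all actives have a fitted effect of over 65% in size.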 The note with it: rhodamine-110 peptide substrate fluorescence. The method, boiled down:
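Enzyme (final 5/30/60 nM) + cpd (DMSO), ~15 min; add Ac-LKRR-Rd 10 microM final; 25 min RT, dark; FI ex 485/em 538; normalized to no-enzyme, no-inhibitor ctrls; aprotinin intraplate ctrl.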

Assay [17] concerns Zika virus NS2B-NS3 protease (unlinked complex). Put plainly: Primary screen GU Rhodamine qHTS for Zika virus inhibitors: Unlinked NS2B-NS3 protease assay (AID 1347159). Note: % is set by controls: 0 for no effect and ±100 for the full control effect; nearly all actives have a fitted effect of over 60% in size. The method, boiled down: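 Percent inhibition came from the 15-min rise in Rhodamine110 fluorescence (1.5 microM substrate, ~15% conversion), normalized to no-inhibitor and no-enzyme wells and Hill-fitted. Unlinked protease, 25 nM, pH 8.0 Tris buffer; compounds up to 114 microM, 15-min preincubation.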

Assay [18] relates to Zika virus NS2B-NS3 protease (linked construct). The experiment in a line: Primary screen NINDS Rhodamine qHTS for Zika virus inhibitors (AID 1347160). Note: nearly all actives have a fitted effect of over 55% in size. The note with it: outcome: dose series up to 57.1 µM unless noted. Summed up:
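Rhodamine110-peptide cleavage (1.5 µM substrate) by 25 nM linked NS2B-NS3 enzyme at pH 8.0 (Tris, Tween 20), after 15 min RT preincubation with compounds; 15-min fluorescence change normalized to controls and Hill-fitted.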

A short description of assay [19]: Confirmatory screen GU Rhodamine qHTS for Zika virus inhibitors qHTS (AID 1347157).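 Note: plate controls were no-inhibitor wells for no effect and no-enzyme wells for full effect; nearly all actives have a fitted effect of over 70% in size.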 The method, boiled down:
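Buffer 10 mM Tris-HCl pH 8.0, 0.01% Tween 20. Unlinked protease 25 nM; compound preincubation 15 min, RT, protected from light. Substrate Rhod110, 1.5 microM; ~15% conversion in 15 min.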

Single-stranded DNA cytosine deaminase (Homo sapiens), sequence (Q9GZX7 whole entry, looked up): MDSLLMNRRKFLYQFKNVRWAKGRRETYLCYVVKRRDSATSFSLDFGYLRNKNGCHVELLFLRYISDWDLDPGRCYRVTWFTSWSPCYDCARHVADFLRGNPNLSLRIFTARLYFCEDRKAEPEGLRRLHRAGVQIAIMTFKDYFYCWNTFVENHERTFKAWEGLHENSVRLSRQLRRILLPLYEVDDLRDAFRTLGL
Protein phosphatase 1D (Homo sapiens), sequence (O15297 whole entry, looked up): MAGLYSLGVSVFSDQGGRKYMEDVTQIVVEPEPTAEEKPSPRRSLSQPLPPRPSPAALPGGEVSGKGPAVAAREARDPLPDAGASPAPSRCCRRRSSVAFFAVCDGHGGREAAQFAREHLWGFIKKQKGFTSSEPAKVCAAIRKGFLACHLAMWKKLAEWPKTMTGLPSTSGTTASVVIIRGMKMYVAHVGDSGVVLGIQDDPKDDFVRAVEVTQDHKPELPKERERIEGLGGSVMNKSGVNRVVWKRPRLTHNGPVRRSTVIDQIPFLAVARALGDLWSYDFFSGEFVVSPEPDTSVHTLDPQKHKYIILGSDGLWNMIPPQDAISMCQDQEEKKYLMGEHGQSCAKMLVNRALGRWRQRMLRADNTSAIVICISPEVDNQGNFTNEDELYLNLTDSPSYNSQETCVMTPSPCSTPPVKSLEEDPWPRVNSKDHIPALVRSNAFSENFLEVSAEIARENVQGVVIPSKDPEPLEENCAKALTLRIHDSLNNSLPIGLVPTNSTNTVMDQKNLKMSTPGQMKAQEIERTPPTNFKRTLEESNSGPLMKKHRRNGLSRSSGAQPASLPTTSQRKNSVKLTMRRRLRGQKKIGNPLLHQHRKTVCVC

Take `O=C(O)C1CCCN(CCC=C(c2ccccc2)c2ccccc2)C1` (stereo not drawn): the Potency result in assay [1], in assay [4] and in [7] was “inactive” in each case. Further, the activity, negative = inhibition in [2] was -3.3%. Besides, the outcome in [3], in [5] and in assay [6] was inactive.

As for `COc1c(N2CCNC(C)C2)c(F)cc2c(=O)c(C(=O)O)cn(C3CC3)c12` (stereo not drawn), in [1], the Potency was 16.1 µM (active) and 24.1 µM (active). The Potency result in assay [8], in assay [9], in assay [10], in assay [11], in [4] and in assay [7] was “inactive” in each case. Also, the call in assay [12] was inactive.

Take `Oc1c(Cl)cc(Cl)c2cccnc12`: the Potency result in [1] and in assay [11] was “inactive” in each case. The Potency in assay [4] is 23.4 µM (active). The result in [13] and in [12] was inactive.

As to `CC1=C(C(=O)O)N2C(=O)[C@@H](NC(=O)C(N)c3ccccc3)[C@H]2SC1` (stereo partly drawn), the Potency result in assay [1] and in [7] was “inactive” throughout. Further, the activity, negative = inhibition in assay [2] is -17.9%. The molecule was classed as inactive in [3], in assay [5] and in [6].

For the molecule `COC(=O)Nc1nc2ccc(C(=O)c3ccccc3)cc2[nH]1`, the Potency result in assay [1] and in assay [9] was “inactive” each time. In addition, the molecule was classed as inactive in assay [14], in [13] and in [12]. The Potency was 126 µM (active) in assay [15], 178 µM (active) in [16] and 0.829 µM (active) in [10].

On to `NC(=O)c1ccc2[nH]ccc2c1`, for which the Potency entry in assay [1], in [4] and in [7] was “inactive” in each case. In assay [2], the activity, negative = inhibition was -16.4%. Besides, the call in [3], in [5] and in assay [6] was inactive.

Turning to `CC(C)NCC(O)c1ccc(NS(C)(=O)=O)cc1` (stereo not drawn), the Potency entry in [1], in assay [4] and in [7] was “inactive” in each case. Also, the activity, negative = inhibition in [2] was -4.54%. The call in [3], in [5] and in [6] was inactive.

With `Cc1onc(-c2ccccc2Cl)c1C(=O)N[C@@H]1C(=O)N2[C@@H]1SC(C)(C)[C@@H]2C(=O)O`, the Potency entry in [1], in assay [17], in assay [11] and in assay [7] was “inactive” each time. Besides, the molecule was called inactive in assay [18] and in assay [12].

On to `Nc1nc(F)nc2c1ncn2[C@@H]1O[C@H](CO)[C@@H](O)[C@@H]1O`, for which the Potency entry in assay [1], in [17], in assay [11], in assay [4] and in assay [7] was “inactive” each time. Besides, the call in assay [18], in assay [13] and in [12] was inactive.

Take `CC1(C)[C@H](C(=O)O)N2C(=O)C[C@H]2S1(=O)=O`: the Potency entry in assay [1], in [17], in [11] and in [7] was “inactive” each time. For the same molecule, the result in assay [18] and in [12] was inactive.

For `CC(C)(Sc1cc(C(C)(C)C)c(O)c(C(C)(C)C)c1)Sc1cc(C(C)(C)C)c(O)c(C(C)(C)C)c1`, the Potency result in assay [1], in assay [8], in assay [11], in [4] and in [7] was “inactive” in each case. Further, the result in assay [19], in assay [13] and in assay [12] was inactive. Moreover, the activity change, negative = inhibition in [10] is -19.1% [at 0.566 µM].

As for `CN(C)CCc1c[nH]c2ccc(C[C@H]3COC(=O)N3)cc12`, the Potency result in [1], in assay [17] and in assay [11] was “inactive” in each case. Also, the molecule was called inactive in assay [18], in assay [13] and in [12].
